# Source: paper PMC7862700, “An all-to-all approach to the identification of sequence-specific readers for epigenetic DNA modifications on cytosine”
# Tests used:
# Experiment in all cases: DAPPL (digital affinity profiling via proximity ligation, sequencing); 10 mM Tris-HCl pH 7.5, 50 mM NaCl, 1 mM DTT, 4% glycerol, room temperature, 30 min; GST-TFs on glutathione beads, 16-mer random dsDNA library, 0.1% formaldehyde crosslink after washing; high values mean tight binding
# [1] = molecular target: T1, FLI1 (Homo sapiens, UniProt Q01543 1-452); conditions: protein: recombinant; tags: N-terminal GST; dsDNA, one strand shown
# T1 sequence: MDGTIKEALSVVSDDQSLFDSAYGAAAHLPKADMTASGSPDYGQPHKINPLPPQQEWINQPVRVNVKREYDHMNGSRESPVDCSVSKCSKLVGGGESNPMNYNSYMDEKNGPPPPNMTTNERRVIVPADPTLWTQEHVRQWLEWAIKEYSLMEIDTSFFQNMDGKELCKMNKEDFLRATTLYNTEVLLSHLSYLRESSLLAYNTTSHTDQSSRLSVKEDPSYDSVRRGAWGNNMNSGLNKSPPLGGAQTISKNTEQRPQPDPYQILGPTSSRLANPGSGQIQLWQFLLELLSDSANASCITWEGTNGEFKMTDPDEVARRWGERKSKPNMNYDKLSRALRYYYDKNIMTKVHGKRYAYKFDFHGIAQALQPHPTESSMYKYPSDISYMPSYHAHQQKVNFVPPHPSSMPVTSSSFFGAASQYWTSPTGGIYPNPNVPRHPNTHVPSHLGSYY
# How it was run: (§1)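 GST fusions of human transcription factors were expressed in yeast and captured with glutathione beads. Once given DNA barcodes and pooled alongside a tag-only sample, they were incubated for 30 min at room temperature with 200 nmole of a random double-stranded 16-mer DNA library in Tris/NaCl/DTT/glycerol buffer, then washed, crosslinked (0.1% formaldehyde), proximity-ligated, PCR-amplified and sequenced on an Illumina NextSeq500. The binding signal of each hexamer is its read frequency for a factor divided by its frequency for the tag-only sample.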
# [2] = molecular target: T2, ELK1 (Homo sapiens, UniProt P19419 1-428); conditions: protein: recombinant; tags: N-terminal GST; dsDNA, one strand shown
# T2 sequence: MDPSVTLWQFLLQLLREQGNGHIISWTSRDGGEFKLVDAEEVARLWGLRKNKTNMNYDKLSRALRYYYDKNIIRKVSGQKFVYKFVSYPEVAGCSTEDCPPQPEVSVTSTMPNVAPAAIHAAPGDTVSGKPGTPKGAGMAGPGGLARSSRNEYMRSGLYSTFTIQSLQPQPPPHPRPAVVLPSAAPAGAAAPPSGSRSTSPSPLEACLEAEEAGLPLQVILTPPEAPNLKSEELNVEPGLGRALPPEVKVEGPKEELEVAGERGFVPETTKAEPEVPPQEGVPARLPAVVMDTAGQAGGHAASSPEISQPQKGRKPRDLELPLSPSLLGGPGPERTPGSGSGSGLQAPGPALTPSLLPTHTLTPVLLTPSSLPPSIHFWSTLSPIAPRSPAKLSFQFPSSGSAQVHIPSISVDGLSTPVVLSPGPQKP
# How it was run: as §1
# [3] = molecular target: T3, GABPA (Homo sapiens, UniProt Q06546 1-454); conditions: protein: recombinant; tags: N-terminal GST; dsDNA, one strand shown
# T3 sequence: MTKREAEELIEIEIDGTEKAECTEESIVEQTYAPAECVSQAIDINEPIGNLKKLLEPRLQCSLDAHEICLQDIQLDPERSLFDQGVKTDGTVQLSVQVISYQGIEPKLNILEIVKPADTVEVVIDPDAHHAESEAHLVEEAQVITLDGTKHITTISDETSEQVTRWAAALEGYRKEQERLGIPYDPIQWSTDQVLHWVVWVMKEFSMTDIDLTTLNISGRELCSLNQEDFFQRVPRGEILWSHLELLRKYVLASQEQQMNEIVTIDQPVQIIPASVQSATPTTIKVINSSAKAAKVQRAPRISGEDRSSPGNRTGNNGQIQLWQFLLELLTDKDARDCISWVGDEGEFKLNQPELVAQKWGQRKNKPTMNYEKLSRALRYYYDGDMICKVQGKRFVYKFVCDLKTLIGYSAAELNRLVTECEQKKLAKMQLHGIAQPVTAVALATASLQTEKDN
# How it was run: as §1
# [4] = molecular target: T4, ERG (Homo sapiens, UniProt P11308 1-479); conditions: protein: recombinant; tags: N-terminal GST; dsDNA, one strand shown
# T4 sequence: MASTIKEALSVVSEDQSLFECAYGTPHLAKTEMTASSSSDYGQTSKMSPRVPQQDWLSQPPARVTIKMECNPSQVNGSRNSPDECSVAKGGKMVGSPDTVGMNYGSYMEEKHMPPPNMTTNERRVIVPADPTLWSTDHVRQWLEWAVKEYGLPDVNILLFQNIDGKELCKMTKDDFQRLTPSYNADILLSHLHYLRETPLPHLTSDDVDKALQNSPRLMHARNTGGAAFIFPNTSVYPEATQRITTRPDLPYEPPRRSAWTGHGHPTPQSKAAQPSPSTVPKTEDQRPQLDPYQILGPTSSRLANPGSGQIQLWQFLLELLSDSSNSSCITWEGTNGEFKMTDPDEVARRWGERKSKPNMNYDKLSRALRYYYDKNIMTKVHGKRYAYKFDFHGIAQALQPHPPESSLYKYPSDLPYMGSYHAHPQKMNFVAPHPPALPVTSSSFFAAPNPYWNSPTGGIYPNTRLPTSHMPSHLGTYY
# How it was run: as §1
# [5] = molecular target: ELF1 (Homo sapiens, UniProt P32519 1-619); conditions: protein: recombinant; tags: N-terminal GST; dsDNA, one strand shown
# How it was run: as §1
# [6] = molecular target: T5, EHF (Homo sapiens, UniProt Q9NZC4 1-300); conditions: protein: recombinant; tags: N-terminal GST; dsDNA, one strand shown
# T5 sequence: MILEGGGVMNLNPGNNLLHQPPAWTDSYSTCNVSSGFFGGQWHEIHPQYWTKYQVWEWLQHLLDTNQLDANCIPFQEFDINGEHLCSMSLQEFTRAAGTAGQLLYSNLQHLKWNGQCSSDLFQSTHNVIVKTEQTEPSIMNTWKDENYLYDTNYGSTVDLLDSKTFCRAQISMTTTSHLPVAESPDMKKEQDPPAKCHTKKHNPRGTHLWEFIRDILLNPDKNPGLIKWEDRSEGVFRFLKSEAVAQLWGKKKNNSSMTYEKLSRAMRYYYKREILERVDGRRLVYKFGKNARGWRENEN
# How it was run: as §1
# [7] = molecular target: SPI1 (Homo sapiens, UniProt P17947 1-270); conditions: protein: recombinant; tags: N-terminal GST; dsDNA, one strand shown
# How it was run: as §1
# [8] = molecular target: SPIB (Homo sapiens, UniProt Q01892 1-262); conditions: protein: recombinant; tags: N-terminal GST; dsDNA, one strand shown
# How it was run: as §1
# [9] = molecular target: T6, ELK3 (Homo sapiens, UniProt P41970 1-407); conditions: protein: recombinant; tags: N-terminal GST; dsDNA, one strand shown
# T6 sequence: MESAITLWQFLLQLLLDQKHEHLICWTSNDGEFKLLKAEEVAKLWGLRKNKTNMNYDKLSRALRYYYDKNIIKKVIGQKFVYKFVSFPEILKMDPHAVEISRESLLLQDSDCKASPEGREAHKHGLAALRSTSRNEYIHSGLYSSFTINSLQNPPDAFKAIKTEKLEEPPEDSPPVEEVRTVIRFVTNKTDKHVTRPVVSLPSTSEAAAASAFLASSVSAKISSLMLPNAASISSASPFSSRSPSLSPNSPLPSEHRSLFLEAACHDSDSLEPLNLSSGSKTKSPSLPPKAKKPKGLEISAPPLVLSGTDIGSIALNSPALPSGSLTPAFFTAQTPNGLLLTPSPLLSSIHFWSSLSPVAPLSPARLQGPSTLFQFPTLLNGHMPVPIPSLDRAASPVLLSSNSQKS
# How it was run: as §1
# [10] = molecular target: T7, FEV (Homo sapiens, UniProt Q99581 1-238); conditions: protein: recombinant; tags: N-terminal GST; dsDNA, one strand shown
# T7 sequence: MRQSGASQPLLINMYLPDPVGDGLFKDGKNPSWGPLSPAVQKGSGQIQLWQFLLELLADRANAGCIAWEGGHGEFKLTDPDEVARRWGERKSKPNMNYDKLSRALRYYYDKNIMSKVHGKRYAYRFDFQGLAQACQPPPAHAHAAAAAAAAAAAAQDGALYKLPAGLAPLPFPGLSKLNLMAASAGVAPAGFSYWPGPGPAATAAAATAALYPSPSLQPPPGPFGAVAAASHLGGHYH
# How it was run: as §1
# [11] = molecular target: ETV5 (Homo sapiens, UniProt P41161 1-510); conditions: protein: recombinant; tags: N-terminal GST; dsDNA, one strand shown
# How it was run: as §1
# [12] = molecular target: HSF1 (Homo sapiens, UniProt Q00613 1-529); conditions: protein: recombinant; tags: N-terminal GST; chain copies: 3; dsDNA, one strand shown
# How it was run: as §1
# [13] = molecular target: T8, SPIC (Homo sapiens, UniProt Q8N5J4 1-248); conditions: protein: recombinant; tags: N-terminal GST; dsDNA, one strand shown
# T8 sequence: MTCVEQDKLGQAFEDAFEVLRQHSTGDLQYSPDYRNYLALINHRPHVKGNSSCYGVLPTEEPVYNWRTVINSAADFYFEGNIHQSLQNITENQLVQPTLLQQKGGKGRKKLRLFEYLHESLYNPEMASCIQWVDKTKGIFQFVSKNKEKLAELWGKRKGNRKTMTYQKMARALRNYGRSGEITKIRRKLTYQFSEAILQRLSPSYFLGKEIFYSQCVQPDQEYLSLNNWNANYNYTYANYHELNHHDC
# How it was run: as §1
# [14] = molecular target: ELF4 (Homo sapiens, UniProt Q99607 1-663); conditions: protein: recombinant; tags: N-terminal GST; dsDNA, one strand shown
# How it was run: as §1
# [15] = molecular target: T9, ELK4 (Homo sapiens, UniProt P28324-2 1-405); conditions: protein: recombinant; tags: N-terminal GST; dsDNA, one strand shown
# T9 sequence: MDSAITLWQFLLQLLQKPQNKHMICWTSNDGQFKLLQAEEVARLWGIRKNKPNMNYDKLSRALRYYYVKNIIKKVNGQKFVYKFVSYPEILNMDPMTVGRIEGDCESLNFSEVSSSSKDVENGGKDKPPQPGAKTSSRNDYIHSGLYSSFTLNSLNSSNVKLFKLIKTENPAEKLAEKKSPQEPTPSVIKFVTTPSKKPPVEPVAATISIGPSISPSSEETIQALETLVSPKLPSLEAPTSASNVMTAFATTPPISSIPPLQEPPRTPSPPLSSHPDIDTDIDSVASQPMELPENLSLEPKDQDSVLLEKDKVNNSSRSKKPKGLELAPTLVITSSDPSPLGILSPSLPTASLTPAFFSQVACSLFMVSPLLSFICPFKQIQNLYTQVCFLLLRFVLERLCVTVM
# How it was run: as §1
# [16] = molecular target: T10, ETV2 (Homo sapiens, UniProt O00321 1-342); conditions: protein: recombinant; tags: N-terminal GST; dsDNA, one strand shown
# T10 sequence: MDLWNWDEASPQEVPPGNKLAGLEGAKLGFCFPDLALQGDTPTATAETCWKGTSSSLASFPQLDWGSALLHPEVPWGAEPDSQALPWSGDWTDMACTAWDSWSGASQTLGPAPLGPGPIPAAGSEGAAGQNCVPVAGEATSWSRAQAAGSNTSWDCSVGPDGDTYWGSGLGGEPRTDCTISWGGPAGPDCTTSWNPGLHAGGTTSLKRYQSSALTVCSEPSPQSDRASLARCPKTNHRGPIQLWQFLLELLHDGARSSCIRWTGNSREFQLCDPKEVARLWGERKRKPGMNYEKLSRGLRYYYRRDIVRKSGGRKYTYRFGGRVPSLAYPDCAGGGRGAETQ
# How it was run: as §1
# [17] = molecular target: T11, ELF3 (Homo sapiens, UniProt P78545 1-371); conditions: protein: recombinant; tags: N-terminal GST; dsDNA, one strand shown
# T11 sequence: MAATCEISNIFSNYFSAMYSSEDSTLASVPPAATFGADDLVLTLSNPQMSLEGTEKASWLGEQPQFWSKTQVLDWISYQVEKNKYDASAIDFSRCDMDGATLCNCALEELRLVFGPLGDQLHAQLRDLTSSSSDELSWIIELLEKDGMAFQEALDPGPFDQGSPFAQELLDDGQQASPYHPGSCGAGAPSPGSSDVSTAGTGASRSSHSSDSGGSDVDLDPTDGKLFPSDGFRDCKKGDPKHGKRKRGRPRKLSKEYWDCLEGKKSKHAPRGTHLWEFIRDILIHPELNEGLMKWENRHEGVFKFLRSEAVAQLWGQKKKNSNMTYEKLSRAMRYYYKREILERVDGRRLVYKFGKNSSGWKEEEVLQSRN
# How it was run: as §1
# [18] = molecular target: ETV1 (Homo sapiens, UniProt P50549 1-477); conditions: protein: recombinant; tags: N-terminal GST; dsDNA, one strand shown
# How it was run: as §1
# Chain of ELF1 (P32519 whole entry): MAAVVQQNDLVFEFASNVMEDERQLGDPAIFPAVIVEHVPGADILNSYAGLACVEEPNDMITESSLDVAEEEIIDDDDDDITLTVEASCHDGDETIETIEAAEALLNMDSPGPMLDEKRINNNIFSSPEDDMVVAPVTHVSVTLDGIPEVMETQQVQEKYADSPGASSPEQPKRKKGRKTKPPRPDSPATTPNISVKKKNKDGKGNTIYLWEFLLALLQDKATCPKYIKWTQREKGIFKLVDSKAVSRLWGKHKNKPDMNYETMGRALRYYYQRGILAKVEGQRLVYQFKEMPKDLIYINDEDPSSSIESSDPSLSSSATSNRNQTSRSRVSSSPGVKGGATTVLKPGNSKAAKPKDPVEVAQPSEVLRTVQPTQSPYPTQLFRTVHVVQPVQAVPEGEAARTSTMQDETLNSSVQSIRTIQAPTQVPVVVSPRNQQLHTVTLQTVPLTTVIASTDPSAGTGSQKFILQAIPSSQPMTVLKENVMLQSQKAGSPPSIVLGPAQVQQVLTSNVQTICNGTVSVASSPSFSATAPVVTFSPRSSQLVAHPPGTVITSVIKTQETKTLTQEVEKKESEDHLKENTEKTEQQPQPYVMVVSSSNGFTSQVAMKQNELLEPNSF
# Chain of ELF4 (Q99607 whole entry): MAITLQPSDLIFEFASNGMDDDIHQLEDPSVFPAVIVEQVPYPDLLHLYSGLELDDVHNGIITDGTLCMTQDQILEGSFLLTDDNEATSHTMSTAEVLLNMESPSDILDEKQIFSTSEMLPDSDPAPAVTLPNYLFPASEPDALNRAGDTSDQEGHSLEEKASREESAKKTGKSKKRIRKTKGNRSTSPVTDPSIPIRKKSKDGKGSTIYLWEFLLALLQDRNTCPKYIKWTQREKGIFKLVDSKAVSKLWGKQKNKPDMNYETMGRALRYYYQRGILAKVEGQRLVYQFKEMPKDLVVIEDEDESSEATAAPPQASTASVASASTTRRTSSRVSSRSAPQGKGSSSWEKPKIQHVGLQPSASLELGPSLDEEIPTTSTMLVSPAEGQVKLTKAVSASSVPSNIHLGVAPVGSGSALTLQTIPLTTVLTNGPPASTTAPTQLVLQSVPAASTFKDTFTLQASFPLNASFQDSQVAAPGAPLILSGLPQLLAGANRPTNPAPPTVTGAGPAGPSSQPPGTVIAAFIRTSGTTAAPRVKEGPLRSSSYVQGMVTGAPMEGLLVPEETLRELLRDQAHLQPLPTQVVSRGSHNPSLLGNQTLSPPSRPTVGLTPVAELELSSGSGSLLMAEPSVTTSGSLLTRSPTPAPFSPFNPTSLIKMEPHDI
# Chain of HSF1 (Q00613 whole entry): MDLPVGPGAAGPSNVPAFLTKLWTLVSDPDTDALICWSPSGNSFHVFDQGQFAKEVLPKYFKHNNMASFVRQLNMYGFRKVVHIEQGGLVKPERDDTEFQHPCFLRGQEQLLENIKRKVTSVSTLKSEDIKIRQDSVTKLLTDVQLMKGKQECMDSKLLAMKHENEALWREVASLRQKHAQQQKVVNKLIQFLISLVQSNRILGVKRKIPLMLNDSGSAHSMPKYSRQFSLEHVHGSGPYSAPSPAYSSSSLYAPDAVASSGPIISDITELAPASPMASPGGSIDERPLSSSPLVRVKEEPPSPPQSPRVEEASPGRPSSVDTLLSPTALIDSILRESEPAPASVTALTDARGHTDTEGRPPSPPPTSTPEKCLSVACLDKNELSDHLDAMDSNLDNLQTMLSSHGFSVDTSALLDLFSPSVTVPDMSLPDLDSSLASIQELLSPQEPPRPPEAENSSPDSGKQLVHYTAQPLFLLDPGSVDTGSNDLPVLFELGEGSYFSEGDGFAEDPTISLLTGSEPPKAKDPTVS
# Chain of ETV1 (P50549 whole entry): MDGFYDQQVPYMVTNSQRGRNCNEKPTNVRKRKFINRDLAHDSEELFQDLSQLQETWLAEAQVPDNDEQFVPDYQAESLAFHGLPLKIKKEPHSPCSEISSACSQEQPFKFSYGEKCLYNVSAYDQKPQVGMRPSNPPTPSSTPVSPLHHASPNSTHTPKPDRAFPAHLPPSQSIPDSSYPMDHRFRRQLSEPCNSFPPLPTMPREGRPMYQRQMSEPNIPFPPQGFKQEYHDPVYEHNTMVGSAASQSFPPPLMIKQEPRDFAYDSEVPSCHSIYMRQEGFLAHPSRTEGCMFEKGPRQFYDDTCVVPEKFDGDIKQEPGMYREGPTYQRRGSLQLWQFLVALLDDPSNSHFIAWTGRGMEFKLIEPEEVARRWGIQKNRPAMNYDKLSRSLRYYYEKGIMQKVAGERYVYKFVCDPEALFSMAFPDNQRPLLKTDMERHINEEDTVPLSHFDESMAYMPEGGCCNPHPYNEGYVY
# Chain of SPIB (Q01892 whole entry): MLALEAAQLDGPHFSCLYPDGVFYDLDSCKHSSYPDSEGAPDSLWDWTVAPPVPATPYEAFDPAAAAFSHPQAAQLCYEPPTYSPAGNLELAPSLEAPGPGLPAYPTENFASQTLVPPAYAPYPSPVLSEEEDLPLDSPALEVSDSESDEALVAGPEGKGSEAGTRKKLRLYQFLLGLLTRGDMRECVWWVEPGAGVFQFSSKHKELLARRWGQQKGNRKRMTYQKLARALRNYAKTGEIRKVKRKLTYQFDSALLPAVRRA
# Chain of ETV5 (P41161 whole entry): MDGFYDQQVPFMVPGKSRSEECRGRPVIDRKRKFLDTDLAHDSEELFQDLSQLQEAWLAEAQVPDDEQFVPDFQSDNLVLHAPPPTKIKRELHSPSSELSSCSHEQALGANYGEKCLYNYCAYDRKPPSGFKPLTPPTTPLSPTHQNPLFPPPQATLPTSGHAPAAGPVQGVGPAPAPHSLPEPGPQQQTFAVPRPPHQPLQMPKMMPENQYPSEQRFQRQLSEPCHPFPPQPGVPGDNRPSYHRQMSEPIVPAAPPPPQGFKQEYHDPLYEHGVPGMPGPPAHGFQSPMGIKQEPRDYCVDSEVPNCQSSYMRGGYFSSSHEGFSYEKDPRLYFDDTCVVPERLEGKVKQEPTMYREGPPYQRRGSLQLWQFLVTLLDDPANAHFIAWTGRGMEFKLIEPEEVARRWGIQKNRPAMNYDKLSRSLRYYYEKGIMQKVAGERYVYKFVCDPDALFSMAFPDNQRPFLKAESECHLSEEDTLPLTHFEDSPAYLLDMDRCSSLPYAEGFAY
sequence,measurement,setting,value
ATGGGC,binding signal,[1],"1.28 fold enrichment (6-mer frequency, TF over GST control)"
same,binding signal,[2],"1.29 fold enrichment (6-mer frequency, TF over GST control)"
same,binding signal,[3],"1.3 fold enrichment (6-mer frequency, TF over GST control)"
same,binding signal,[4],"1.26 fold enrichment (6-mer frequency, TF over GST control)"
same,binding signal,[5],"1.27 fold enrichment (6-mer frequency, TF over GST control)"
same,binding signal,[6],"1.32 fold enrichment (6-mer frequency, TF over GST control)"
same,binding signal,[7],"1.35 fold enrichment (6-mer frequency, TF over GST control)"
same,binding signal,[8],"1.3 fold enrichment (6-mer frequency, TF over GST control)"
same,binding signal,[9],"1.37 fold enrichment (6-mer frequency, TF over GST control)"
same,binding signal,[10],"1.28 fold enrichment (6-mer frequency, TF over GST control)"
same,binding signal,[11],"1.25 fold enrichment (6-mer frequency, TF over GST control)"
same,binding signal,[12],"1.03 fold enrichment (6-mer frequency, TF over GST control)"
same,binding signal,[13],"1.35 fold enrichment (6-mer frequency, TF over GST control)"
same,binding signal,[14],"1.35 fold enrichment (6-mer frequency, TF over GST control)"
same,binding signal,[15],"1.49 fold enrichment (6-mer frequency, TF over GST control)"
same,binding signal,[16],"1.17 fold enrichment (6-mer frequency, TF over GST control)"
same,binding signal,[17],"1.24 fold enrichment (6-mer frequency, TF over GST control)"
same,binding signal,[18],"1.19 fold enrichment (6-mer frequency, TF over GST control)"
